According to publication PMC10668032, “Altered binding affinity of SIX1-Q177R correlates with enhanced WNT5A and WNT pathway effector expression in Wilms tumor”:
The full ranking holds about 33,000 sequences; the median of “e-score” is about -0.05, and the highest 2% start at about 0.38. The entries come from a sample that favours the highest values as a whole.

Biological target: T1, SIX1-Q177R homeodomain (human, UniProt Q15475 108-198, Q177R)
T1 sequence: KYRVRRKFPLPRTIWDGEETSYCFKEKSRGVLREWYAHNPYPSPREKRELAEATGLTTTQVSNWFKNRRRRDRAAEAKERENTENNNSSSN
Assay: universal protein binding microarray; Universal all-10-mer PBM (8x60K, AMADID 030236), 300 nM GST-tagged protein, Alexa Fluor 488 anti-GST; buffer, salt, pH and temperature not stated (as in Berger); high values mean tight binding
Details: protein: ivt; tags: N-terminal GST; dsDNA, one strand shown
Outline: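 Binding of GST-tagged homeodomains is given as 8-mer E-scores from the Universal PBM Analysis Suite. The proteins were produced by in vitro transcription/translation, quantified by anti-GST western blot against a recombinant GST standard curve, and applied in duplicate at 300 nM final concentration to universal 'all 10-mer' protein binding microarrays (8×60K format).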

Row | Sequence | binding signal
1 | GTGTTATA | 0.432 ± 0.0299 E-score
2 | ACCGCACC | 0.247 ± 0.013 E-score
3 | AGGAACAC | 0.394 ± 0.0134 E-score
4 | CGCCCGAC | 0.184 ± 0.0127 E-score
5 | CCAGTGGG | 0.224 ± 0.0185 E-score
6 | GGGTATTA | 0.161 ± 0.054 E-score
7 | AGGTGACT | 0.165 ± 0.006 E-score
8 | GTCGTGCA | 0.181 ± 0.0113 E-score
9 | CACCAATG | 0.222 ± 0.00267 E-score
10 | CTGTGTCA | 0.256 ± 0.066 E-score
11 | GTGCGTGA | 0.163 ± 0.0169 E-score
12 | CCCGCGCA | 0.176 ± 0.0199 E-score
13 | CACAACAC | 0.38 ± 0.0127 E-score
14 | CCAAGCGG | 0.162 ± 0.00467 E-score
15 | CAGGTGTA | 0.464 ± 0.00823 E-score
16 | CCCCCGCA | 0.218 ± 0.0293 E-score
17 | CACCTGTC | 0.224 ± 0.0498 E-score
18 | CACCTCGG | 0.269 ± 0.00615 E-score
19 | ACCACTGG | 0.153 ± 0.00392 E-score
20 | CGGGGATC | 0.212 ± 0.00313 E-score
21 | ACAGAGGT | 0.156 ± 0.00829 E-score
22 | GACGTGTA | 0.368 ± 0.0248 E-score

Row | Sequence | binding signal
23 | CCCGACGC | 0.151 ± 0.00346 E-score
24 | ATCCCGGG | 0.209 ± 0.0458 E-score
25 | CAAAATAC | 0.162 ± 0.0251 E-score
26 | CCCTACAC | 0.424 ± 0.00443 E-score
27 | CTTTACAC | 0.431 ± 0.0203 E-score
28 | ATGCCAAG | 0.162 ± 0.0414 E-score
29 | AGACCCCT | 0.155 ± 0.0162 E-score
30 | GGGTCAGA | 0.196 ± 0.0143 E-score
31 | ACCCTTTC | 0.194 ± 0.0513 E-score
32 | GTATCAAA | 0.159 ± 0.0425 E-score
33 | GGCCACAC | 0.233 ± 0.0102 E-score
34 | GCGTGTAC | 0.4393 ± 0.000926 E-score
35 | GGTATACC | 0.303 ± 0.0126 E-score
36 | GGTGTCTA | 0.468 ± 0.0105 E-score
37 | CACGGGTC | 0.253 ± 0.0022 E-score
38 | CACGCAAA | 0.251 ± 0.0233 E-score
39 | GAGGTACA | 0.252 ± 0.0061 E-score
40 | GGTGACAC | 0.4718 ± 0.00406 E-score
41 | ACTGCGTG | 0.29 ± 0.0171 E-score
42 | ACCACTAC | 0.178 ± 0.00318 E-score
43 | TCAGGGGA | 0.165 ± 0.0187 E-score
44 | ACGGGGTC | 0.214 ± 0.0134 E-score

Row | Sequence | binding signal
45 | CACGCGAG | 0.27 ± 0.0228 E-score
46 | AATAACAC | 0.426 ± 0.0299 E-score
47 | GGCACACA | 0.179 ± 0.0131 E-score
48 | ACTGATCC | 0.16 ± 0.00427 E-score
49 | AGCACCTC | 0.178 ± 0.00186 E-score
50 | ATCACCCC | 0.204 ± 0.0194 E-score
51 | CACACTAA | 0.204 ± 0.0117 E-score
52 | GTGATACA | 0.172 ± 0.0198 E-score
53 | CGGGCACA | 0.1994 ± 0.000764 E-score
54 | GGCACCCC | 0.158 ± 0.0472 E-score
55 | CCACTTGC | 0.163 ± 0.00866 E-score
56 | GATACGGA | 0.215 ± 0.00231 E-score
57 | CCTACACA | 0.18 ± 0.0508 E-score
58 | ACCCCATA | 0.249 ± 0.00713 E-score
59 | CAAGCGTG | 0.165 ± 0.0253 E-score
60 | AAACTGGT | 0.203 ± 0.0496 E-score
61 | TCTCAACA | 0.219 ± 0.0267 E-score
62 | ACACCGAT | 0.473 ± 0.00479 E-score
63 | CTGATACC | 0.312 ± 0.00631 E-score
64 | AACACAAC | 0.176 ± 0.0727 E-score
65 | ACACTAGA | 0.318 ± 0.0323 E-score
66 | ACCCCACC | 0.327 ± 0.05 E-score

Row | Sequence | binding signal
67 | ACACCCAG | 0.4602 ± 0.00339 E-score
68 | CACGCGCA | 0.212 ± 0.0332 E-score
69 | CGTGTAAC | 0.43 ± 0.0129 E-score
70 | CCCCCGGG | 0.195 ± 0.00105 E-score
71 | CCCCTAAG | 0.172 ± 0.0119 E-score
72 | CTCCGTTC | 0.182 ± 0.0356 E-score
73 | TCGGGTCA | 0.197 ± 0.0386 E-score
74 | CGGGGTGC | 0.219 ± 0.0401 E-score
75 | AAGGGATC | 0.194 ± 0.0447 E-score
76 | AACACCGT | 0.4669 ± 0.00366 E-score
77 | AAACACCA | 0.454 ± 0.0052 E-score
78 | GGGTGCGA | 0.181 ± 0.00744 E-score
79 | GCTGAACA | 0.169 ± 0.0308 E-score
80 | ATAACACC | 0.479 ± 0.0087 E-score
81 | ACGTAGAG | 0.156 ± 0.0478 E-score
82 | GTATCGGA | 0.2544 ± 0.00158 E-score
83 | CACTTTAC | 0.221 ± 0.0328 E-score
84 | ACCCTGCT | 0.19 ± 0.00245 E-score
85 | GTGTCGAA | 0.448 ± 0.00926 E-score
86 | ACACCCTC | 0.4743 ± 0.00338 E-score
87 | AAGTGTTA | 0.393 ± 0.0449 E-score
